Experimental data published in PubChem BioAssay (NCATS).
Inconclusive results are not listed. Activity calls are given as the source filed them. Calls come from the whole dose curve; as a rule, active = well fitted inhibition curve with a large enough effect; inconclusive = small, poorly fitted or top-dose-only effect; inactive = flat fitted curve, though single readings scatter.

Columns and labels:
[1] = test system: ICS; experiment: qHTS profiling for inhibitors of Plasmodium falciparum proliferation (AID 504749);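 note: 0% = DMSO vehicle and full inhibition = artemisinin control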; conditions: P. falciparum in erythrocytes, SYBR Green DNA, 72 h; series mostly up to 28.7 µM
Method in brief: (§1)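 Infected RBCs, 0.3% parasitemia/2.5% Hct final; cpd 72 h, 37 C, 5% CO2; lysis buffer with saponin/triton/SYBR Green I, o/n RT dark; FI 485/535; norm. to artemisinin (0.29 uM) and DMSO.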

[2] = test system: JCK; experiment: as above; conditions: P. falciparum in erythrocytes, SYBR Green DNA, 72 h; series mostly up to 28.7 µM
Method in brief: as §1

[3] = test system: N140; experiment: as above; conditions: P. falciparum in erythrocytes, SYBR Green DNA, 72 h; series mostly up to 28.7 µM
Method in brief: as §1

[4] = test system: P93_24; experiment: as above; conditions: P. falciparum in erythrocytes, SYBR Green DNA, 72 h; series mostly up to 28.7 µM
Method in brief: as §1

[5] = test system: P94_40; experiment: as above; conditions: P. falciparum in erythrocytes, SYBR Green DNA, 72 h; series mostly up to 28.7 µM
Method in brief: as §1

[6] = test system: PAD; experiment: as above; conditions: P. falciparum in erythrocytes, SYBR Green DNA, 72 h; series mostly up to 28.7 µM
Method in brief: as §1

[7] = test system: PC15; experiment: as above; conditions: P. falciparum in erythrocytes, SYBR Green DNA, 72 h; series mostly up to 28.7 µM
Method in brief: as §1

[8] = test system: PC26; experiment: as above; conditions: P. falciparum in erythrocytes, SYBR Green DNA, 72 h; series mostly up to 28.7 µM
Method in brief: as §1

[9] = test system: PC49; experiment: as above; conditions: P. falciparum in erythrocytes, SYBR Green DNA, 72 h; series mostly up to 28.7 µM
Method in brief: as §1

[10] = test system: SC27B; experiment: as above; conditions: P. falciparum in erythrocytes, SYBR Green DNA, 72 h; series mostly up to 28.7 µM
Method in brief: as §1

[11] = test system: TAB109; experiment: as above; conditions: P. falciparum in erythrocytes, SYBR Green DNA, 72 h; series mostly up to 28.7 µM
Method in brief: as §1

[12] = test system: TAB113; experiment: as above; conditions: P. falciparum in erythrocytes, SYBR Green DNA, 72 h; series mostly up to 28.7 µM
Method in brief: as §1

[13] = test system: TAB165; experiment: as above; conditions: P. falciparum in erythrocytes, SYBR Green DNA, 72 h; series mostly up to 28.7 µM
Method in brief: as §1

[14] = test system: W2; experiment: as above; conditions: P. falciparum in erythrocytes, SYBR Green DNA, 72 h; series mostly up to 28.7 µM
Method in brief: as §1

[15] = test system: KB-3-1; experiment: Cytotoxic Profiling of Annotated Libraries Using Quantitative High-Throughput Screening (AID 1296008); conditions: Five cell lines viability, CellTiter-Glo ATP luminescence, 48-72 h; max response: stronger effect = lower value; note: % is set by controls: 0 for no effect and ±100 for the full control effect
Method in brief: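 Cytotoxicity was measured as CellTiter-Glo ATP luminescence, read after 10 min at room temperature. Compound treatment of the cells lasted 48 or 72 hr at 37 degrees Celsius in a qHTS format.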
Note: nearly all actives have a fitted effect of over 60% in size.

C=CCCCCCCCCC(=O)OC
inactive: Potency [1] | Potency [2] | Potency [3] | Potency [4] | Potency [5] | Potency [6] | Potency [7] | Potency [8] | Potency [9] | Potency [10] | Potency [11] | Potency [12] | Potency [13] | Potency [14] | max response [15] 9.89%

Cc1nc(NS(=O)(=O)c2ccc(N)cc2)nc(C)c1Br
inactive: Potency [1] | Potency [2] | Potency [3] | Potency [4] | Potency [5] | Potency [6] | Potency [7] | Potency [8] | Potency [9] | Potency [10] | Potency [11] | Potency [12] | Potency [13] | Potency [14] | max response [15] 9.38%

COc1ccc(-c2noc(CC(=O)O)c2-c2ccc(OC)cc2)cc1
inactive: Potency [1] | Potency [2] | Potency [3] | Potency [4] | Potency [5] | Potency [6] | Potency [7] | Potency [8] | Potency [9] | Potency [10] | Potency [11] | Potency [12] | Potency [13] | Potency [14] | max response [15] 2.01%

CCC(C(=O)NC(N)=O)c1ccccc1 (stereo not given)
inactive: Potency [1] | Potency [2] | Potency [3] | Potency [4] | Potency [5] | Potency [6] | Potency [7] | Potency [8] | Potency [9] | Potency [10] | Potency [11] | Potency [12] | Potency [13] | Potency [14] | max response [15] 4%

CCCCCCCCCCCCOCCCN
inactive: Potency [1] | Potency [2] | Potency [3] | Potency [4] | Potency [5] | Potency [6] | Potency [7] | Potency [8] | Potency [9] | Potency [10] | Potency [11] | Potency [12] | Potency [13] | Potency [14] | max response [15] -4.56%

CC(C)c1ncc([N+](=O)[O-])n1C
inactive: Potency [1] | Potency [2] | Potency [3] | Potency [4] | Potency [5] | Potency [6] | Potency [7] | Potency [8] | Potency [9] | Potency [10] | Potency [11] | Potency [12] | Potency [13] | Potency [14] | max response [15] -7.8%

COC(=O)CCC[N+](C)(C)C
inactive: Potency [1] | Potency [2] | Potency [3] | Potency [4] | Potency [5] | Potency [6] | Potency [7] | Potency [8] | Potency [9] | Potency [10] | Potency [11] | Potency [12] | Potency [13] | Potency [14] | max response [15] -6.27%

COC(=O)CC[C@H](N)C(=O)O
inactive: Potency [1] | Potency [2] | Potency [3] | Potency [4] | Potency [5] | Potency [6] | Potency [7] | Potency [8] | Potency [9] | Potency [10] | Potency [11] | Potency [12] | Potency [13] | Potency [14] | max response [15] 0.526%

COC(=O)C(CN)c1c[nH]c2ccc(OC)cc12 (stereo not given)
inactive: Potency [1] | Potency [2] | Potency [3] | Potency [4] | Potency [5] | Potency [6] | Potency [7] | Potency [8] | Potency [9] | Potency [10] | Potency [11] | Potency [12] | Potency [13] | Potency [14] | max response [15] 9.41%

N[C@H](CC(=O)O)C(=O)O
inactive: Potency [1] | Potency [2] | Potency [3] | Potency [4] | Potency [5] | Potency [6] | Potency [7] | Potency [8] | Potency [9] | Potency [10] | Potency [11] | Potency [12] | Potency [13] | Potency [14] | max response [15] 11.5%

O=C(NNCNNC(=O)c1ccncc1)c1ccncc1
inactive: Potency [1] | Potency [2] | Potency [3] | Potency [4] | Potency [5] | Potency [6] | Potency [7] | Potency [8] | Potency [9] | Potency [10] | Potency [11] | Potency [12] | Potency [13] | Potency [14] | max response [15] 1.42%

C=CCOc1ccc(CC(=O)O)cc1Cl
inactive: Potency [1] | Potency [2] | Potency [3] | Potency [4] | Potency [5] | Potency [6] | Potency [7] | Potency [8] | Potency [9] | Potency [10] | Potency [11] | Potency [12] | Potency [13] | Potency [14] | max response [15] 11.1%

CNC(=O)C[C@@H](N)C(=O)N[C@@H](C(=O)N[C@@H]1C(=O)N2[C@@H]1SC(C)(C)[C@@H]2C(=O)O)c1ccc(O)cc1
inactive: Potency [1] | Potency [2] | Potency [3] | Potency [4] | Potency [5] | Potency [6] | Potency [7] | Potency [8] | Potency [9] | Potency [10] | Potency [11] | Potency [12] | Potency [13] | Potency [14] | max response [15] -18.5%

CN1C(=O)C[C@@H](C(=O)N[C@@H](Cc2cnc[nH]2)C(=O)N2CCC[C@H]2C(N)=O)NC1=O
inactive: Potency [1] | Potency [2] | Potency [3] | Potency [4] | Potency [5] | Potency [6] | Potency [7] | Potency [8] | Potency [9] | Potency [10] | Potency [11] | Potency [12] | Potency [13] | Potency [14] | max response [15] 5.84%

ClC(Cl)Cl
inactive: Potency [1] | Potency [2] | Potency [3] | Potency [4] | Potency [5] | Potency [6] | Potency [7] | Potency [8] | Potency [9] | Potency [10] | Potency [11] | Potency [12] | Potency [13] | Potency [14] | max response [15] 3.29%

C[C@H](CCC(=O)O)[C@H]1CC[C@H]2[C@@H]3CC[C@@H]4C[C@H](O)CC[C@]4(C)[C@H]3C[C@H](O)[C@]12C
inactive: Potency [1] | Potency [2] | Potency [3] | Potency [4] | Potency [5] | Potency [6] | Potency [7] | Potency [8] | Potency [9] | Potency [10] | Potency [11] | Potency [12] | Potency [13] | Potency [14] | max response [15] -0.187%
